IL1B NFkB pot: enhancers of NFkB p65 translocation in HUVEC – imaging, IL-1B stimulus, high-content imaging, primary screen; activation, % at 2 µM; hit rate 0.3% among 94,000; AID 819, 2007; HUVEC IL-1B NFkB p65 nuclear translocation imaging;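 active = activation above 40%, about the mean plus 3 SD, also judged a hit on visual image review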;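 note: percent activation is computed from the nuclear over cytoplasmic p65 intensity ratio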
Measles CPE: compounds protecting cells from measles virus cytopathic effect, primary screen, measles RdRp inhibitor project, single point, MLSMR library, absorbance; Measles virus-infected cells, CPE protection; protection (pct of control), % at 4 µM; hit rate 1.5% among 140,000; AID 841, 2007; in the data active = protection mostly above about 24%, no sharp cut-off; inactive = mostly below about 26%
IL1B NFkB inh: inhibitors of IL-1B driven NFkB p65 nuclear import, primary screen, imaging, HUVEC, IL-1B stimulus, high-content imaging; HUVEC IL-1B NFkB p65 nuclear translocation imaging; inhibition, % at 2 µM; hit rate 0.43% among 94,000;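 active = inhibition above about 30% together with a positive call from visual inspection of the well image, limit read from the data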;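 note: nuclear over cytoplasmic p65 intensity ratio measured by imaging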
IL1B cytotox: cytotoxicity in IL-1B stimulated HUVEC, primary screen, cytotoxicity control for IL-1B NFkB translocation project, imaging, Hoechst nuclear count, IL-1B stimulus | HUVEC cell count loss | cell count reduction, % at 2 µM | hit rate 0.41% among 94,000 | AID 845, 2007;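 active = cell count reduction more than 3 SD above the screen-wide mean, cut at about 70% in these data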
Each line names hits and unclear results; the compound was inactive in the other large screens. Shown are actives, neighbours in structure and some others; about 2.1% of the full set was active somewhere.

O=c1c2c3c(sc2nc2n1CCCCC2)CCCCC3	none (no result: IL1B NFkB pot, IL1B NFkB inh, IL1B cytotox)
CCOC(=O)C(CC)Sc1nnc(COc2ccc(C)cc2)n1-c1ccccc1 (stereo not given)	Measles CPE 28
C=CCNc1nc(Nc2ccc(-c3nc4ccccc4o3)cc2)nc(N2CCOCC2)n1	none
O=C(CNC(=O)c1ccc(-c2ccccc2)cc1)OCc1c(Cl)cccc1Cl	none (no result: IL1B NFkB pot, IL1B NFkB inh, IL1B cytotox)
COc1cc2cc(CN(Cc3cccnc3)C(=O)NCc3ccccc3)c(=O)[nH]c2cc1OC	Measles CPE 48
CCC(Sc1nc2ccccc2c2nc3ccccc3n12)C(=O)NCc1ccco1 (stereo not given)	none
CCCCN(C(=O)CNC(=O)c1ccco1)C(C(=O)NC1CCCC1)c1ccc(OC)cc1 (stereo not given)	none
CN(CC(=O)Nc1ccccc1Br)Cc1nc2ccccc2c(=O)[nH]1	none
CCCn1c(SCC(=O)Nc2ccc(OCC)cc2)nnc1C(C)C	none
Cc1ccc(S(=O)(=O)Cn2nnnc2C(C(C)C)N2CCN(C(=O)c3ccco3)CC2)cc1 (stereo not given)	IL1B NFkB pot 43.8 (no result: Measles CPE)
CCSc1nc2ccccc2n1CCC(=O)O	none
CC(NS(=O)(=O)c1ccccc1)C(=O)Nc1nccs1 (stereo not given)	IL1B NFkB pot 43.8
CCN(CC)c1ccc2cc(C=O)c(=O)oc2c1	IL1B NFkB pot 71.9
O=C(O)[C@@H]1CCCC[C@@H]1C(=O)N1CCc2ccccc2C1CN1C(=O)c2ccccc2C1=O (stereo not given in full)	Measles CPE 64
CCOC(=O)N1CCC(N2C(=O)c3ccccc3C2Nc2ccc(Cl)cn2)CC1 (stereo not given)	none
Cc1cc(Cl)ccc1N1C(=O)CC(NNC(=O)c2cccnc2)C1=O (stereo not given)	none (no result: IL1B NFkB pot, IL1B NFkB inh, IL1B cytotox)
CC1CCN(c2ccc(N3C(=O)C4CCCCC4C3=O)cc2[N+](=O)[O-])CC1 (stereo not given)	Measles CPE 48.5 (no result: IL1B NFkB pot, IL1B NFkB inh, IL1B cytotox)
Cc1ccc(-c2nc(SCC(=O)Nc3cc(S(=O)(=O)N4CCCCC4)ccc3Cl)n[nH]2)cc1	none (no result: IL1B NFkB pot, IL1B NFkB inh, IL1B cytotox)
COc1cc(C2C=C(C34CC5CC(CC(C5)C3)C4)NC(=S)N2)cc(OC)c1OC (stereo not given)	none
CCOC(=O)C1CCCN(C(=O)CN2C(=O)C(CC)Oc3ccc(C)cc32)C1 (stereo not given)	none (no result: IL1B NFkB pot, IL1B NFkB inh, IL1B cytotox)
Cc1ccccc1Nc1nc(N)nc(COC(=O)c2cccn2C)n1	none
CSc1ccc(-c2c(C#N)c(N)nc3c2CCCC3)cc1	Measles CPE 40
COc1ccc(-c2cc(C(F)(F)F)nc(-n3cc(Br)cn3)n2)cc1	IL1B NFkB pot 54
Cc1ccc(-c2nn3c(C)nnc3s2)cc1NC(=O)CSc1ccc(Cl)cc1	IL1B NFkB pot 63
CN(CCc1ccccn1)C(=O)CN(C)S(=O)(=O)c1ccc2c(c1)c(=O)n(C)c(=O)n2C	IL1B NFkB pot 41
O=C(c1cc2ccccc2oc1=O)N(Cc1cccs1)Cc1ccccc1Cl	IL1B cytotox 93.5
CCOC(=O)c1cccc(NC(=O)CSc2nnc(COc3ccccc3)n2CC)c1	none
Brc1ccc(CNCc2cccs2)cc1	Measles CPE 19 (no result: IL1B NFkB pot, IL1B NFkB inh, IL1B cytotox)
COc1ccccc1Nc1nnc(C)c(=O)[nH]1	none
Cc1ccnc(N/C=C(/NC(=O)c2ccccc2)C(=O)N/N=C\c2ccc(F)cc2)n1	IL1B NFkB inh 56, IL1B cytotox 78
Cc1ccc(S(=O)(=O)Cn2nnnc2C(c2ccccc2)N2CCN(c3ccccc3)CC2)cc1 (stereo not given)	IL1B NFkB inh 56.8
CCCCNC(=O)COc1ccccc1C(=O)c1cc(C#N)c(=O)n(CCOC)c1	Measles CPE 42 (no result: IL1B NFkB pot, IL1B NFkB inh, IL1B cytotox)
CCN(C(=O)c1cc2ccccc2oc1=O)c1ccccc1	none
CCNC(=O)COc1ccc(-c2ccccc2)cc1	Measles CPE 62
CCSc1nc2c(c(=O)n1CC)SC(C)C2 (stereo not given)	none (no result: IL1B NFkB pot, IL1B NFkB inh, IL1B cytotox)
Nc1c2c(nc3ccc(Br)cc13)N(Cc1ccccc1)CC2	Measles CPE 28 (no result: IL1B NFkB pot, IL1B NFkB inh, IL1B cytotox)
Cc1ccc(CC2SC(=O)NC2=O)cc1Cl (stereo not given)	none (no result: IL1B NFkB pot, IL1B NFkB inh, IL1B cytotox)
COc1ccccc1NC(=O)CSc1nnnn1-c1ccc(C)cc1	IL1B NFkB pot 41.4
Cc1cccn2c(=O)c(C=O)c(N3CCCCCC3)nc12	none
CCOC(=O)C1=C(c2ccccc2)O/C(=C(/C#N)C(F)(F)F)S1	IL1B NFkB inh 56.0
CC1=NNC(=O)/C1=C\c1cn(-c2ccccc2)nc1-c1ccc(Cl)cc1	IL1B NFkB inh 71
COc1ccc(-c2cc(=O)oc3cc(OCc4nn[nH]n4)ccc23)cc1	none
CN(C)c1ccc(/C=N/NC(=O)c2ccccc2Cl)cc1	none (no result: IL1B NFkB pot, IL1B NFkB inh, IL1B cytotox)
CC1CCCC(C)N1C(=O)COC(=O)c1ccc(O)cc1 (stereo not given)	none
COc1ccc(/C=C2/N=C(SCC(=O)Nc3cc(C)on3)N(c3ccccc3)C2=O)cc1	none (no result: IL1B NFkB pot, IL1B NFkB inh, IL1B cytotox)
CCC1Oc2ccc(C)cc2N(CC(=O)N2CCN(c3ccc(F)cc3)CC2)C1=O (stereo not given)	Measles CPE 28.4
CCCCCCCCC[n+]1cccc2c3ccccc3ccc21	Measles CPE 28.9
N#Cc1c(N)nc2c(c1-c1cccnc1)CCCCC2	none (no result: IL1B NFkB pot, IL1B NFkB inh, IL1B cytotox)
COc1ccccc1NC(=O)CCn1c(=O)sc2ccccc21	Measles CPE 50.8
Cc1cc(C)nc(SCC(=O)Nc2ccc(Br)cn2)n1	Measles CPE 18
O=C(COc1ccccc1)NC1=NCCS1	Measles CPE 78
CCOC(=O)c1c(-c2ccccc2)csc1/N=C/C1C(=O)CCCC1=O	Measles CPE 53 (no result: IL1B NFkB pot, IL1B NFkB inh, IL1B cytotox)
CCOc1c(Br)ccc2c1sc1nc[nH]c(=O)c12	none
O=C(CNC(=O)c1ccc2ccccc2c1)OCC(=O)N1CCN(S(=O)(=O)c2ccc3ccccc3c2)CC1	none (no result: IL1B NFkB pot, IL1B NFkB inh, IL1B cytotox)
O=C(O)c1ccc(CSc2nnnn2C2CCCCC2)cc1	Measles CPE 30.0
O=c1oc2ccccc2c2c1ncn2C1CCCCC1	Measles CPE 38.1
O=S1(=O)C=C(Sc2nc3cc(Cl)ccc3o2)c2ccccc21	IL1B NFkB inh 55.5
Nc1nnc(-c2ccccc2)s1	none
CN(CC(=O)Nc1sccc1C#N)C1CCCCC1	none
NC(=O)CC[C@@H]1NC(=O)[C@H](CO)NC(=O)c2cc([N+](=O)[O-])cc(I)c2NCC[C@@H](C(N)=O)NC(=O)[C@H](Cc2ccc(O)cc2)NC1=O	none (no result: IL1B NFkB pot, IL1B NFkB inh, IL1B cytotox)
COC(=O)CSc1nnc(-c2ccc(S(=O)(=O)NCc3cccs3)cc2)o1	IL1B NFkB pot 45
Cc1ccc(Nc2nnc(-c3ccc(N4CCOCC4)c([N+](=O)[O-])c3)c3ccccc23)cc1	Measles CPE 35 (no result: IL1B NFkB pot, IL1B NFkB inh, IL1B cytotox)
O=C(c1ccc(COc2ccccc2Br)cc1)N1CCCCC1	IL1B NFkB pot 54
O=C(Nc1cccc2cccnc12)c1cccnc1	none
Cn1nnc2cc(C(=O)N3CCN(c4ccccc4)CC3)ccc21	Measles CPE 43
Cc1cc(C)n2nc[n+](C)c2n1	none
CC1=C(C(=O)OCc2ccccc2)C(c2ccc(C#N)cc2)NC(=O)N1CCCC(=O)O (stereo not given)	Measles CPE 31.1 (no result: IL1B NFkB pot, IL1B NFkB inh, IL1B cytotox)
COC(=O)Cc1ccc(NC(=S)N2CCN(c3cccc(O)c3)CC2)cc1	none (no result: IL1B NFkB pot, IL1B NFkB inh, IL1B cytotox)
CCN(CC)C1=N/C(=C\c2ccc(OC)cc2)C(=O)N1c1ccccc1	Measles CPE 69 (no result: IL1B NFkB pot, IL1B NFkB inh, IL1B cytotox)
CCOC(=O)CSc1nc(C)c2ccc(C)cc2n1	none
CN(CC(=O)NC(=O)NCc1ccccc1)Cc1cccc(Cl)c1Cl	none (no result: IL1B NFkB pot, IL1B NFkB inh, IL1B cytotox)
COc1ccc(CN2C(=O)c3cccnc3C2Nc2ccc(OC)c(Cl)c2)cc1 (stereo not given)	none (no result: IL1B NFkB pot, IL1B NFkB inh, IL1B cytotox)
c1ccc(COc2ccc(CNCc3cccs3)cc2)cc1	none

From PubChem BioAssay
